The sample as a whole holds a higher share of hits than the screen did.
RE007 growth inh: less growth of the S. pombe RE007 Vpr strain; S. pombe RE007 Vpr strain, BacTiter-Glo ATP luminescence, 24 h; Potency, µM (top dose mostly 92.2 µM), for inactives: at the highest dose activity change, negative = less growth, most hits filed as inhibitors; 360,000 compounds, 0.21% hits; active = well fitted falling curve with a large enough effect; inconclusive = small, poorly fitted or top-dose-only effect; inactive = no such curve, though single readings can be large or run the other way; also: potency is read from the fitted curve at half-maximal effect; % is scaled to controls: 0 for no effect and ±100 for the full control effect; nearly all actives have a fitted effect of over 50% in size
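Fission yeast strain RE007, carrying one chromosomally integrated HIV-1 vpr copy, was seeded at OD 0.01 in PMG+AL medium with 23 nL pinned compound. After 24 h at 30 °C and 99% humidity, viability was read by BacTiter-Glo luminescence.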
Shiga inhibitor: Shiga toxin inhibition; Vero cells, Shiga toxin protein synthesis inhibition reporter; 290,000 compounds, 9.2% hits; inhibition, % at 38.7 µM; in the data active = inhibition mostly above about 28%, no sharp cut-off; inactive = mostly below about 43%; also: 0% is about no effect
Giardia FBPA inh-1: inhibitors of Giardia lamblia fructose-1,6-bisphosphate aldolase. A8B2U2. purified Giardia FBPA. Potency, µM (series often up to 59.6 µM), for inactives: top-dose activity, negative = inhibition, hits mostly inhibitors. 290,000 compounds, 0.71% hits. AID 2451; also: potency is read from the fitted curve at half-maximal effect; % is scaled to controls: 0 for no effect and ±100 for the full control effect; nearly all actives have a fitted effect of over 55% in size
Target sequence (A8B2U2 whole entry, looked up): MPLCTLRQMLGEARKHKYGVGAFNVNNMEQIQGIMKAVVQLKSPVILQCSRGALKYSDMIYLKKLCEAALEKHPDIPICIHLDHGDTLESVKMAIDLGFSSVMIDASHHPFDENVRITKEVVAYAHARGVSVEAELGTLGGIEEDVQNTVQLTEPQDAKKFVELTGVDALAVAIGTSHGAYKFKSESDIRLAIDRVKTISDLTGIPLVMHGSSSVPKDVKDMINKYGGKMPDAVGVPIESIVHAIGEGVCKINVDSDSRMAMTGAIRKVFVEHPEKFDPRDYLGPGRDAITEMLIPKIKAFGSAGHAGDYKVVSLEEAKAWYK
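40 nM FBPA preincubated 10 min at RT with compound (up to 57.5 uM final), then substrate plus GAPDH/TPI/NAD/arsenate coupling and diaphorase/resazurin added. Fluorescence read after 20 min at RT, 525/598 nm.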
LmPK inh: LmPK (Leishmania mexicana) enzyme inhibition; 290,000 compounds, 0.37% hits; AID 1721; Potency, µM (titrated, usually from 57.5 µM), for the others: at the top dose activity change, negative = inhibition, actives largely listed as inhibitors; purified LmPK, Kinase-Glo ATP luminescence, 1 h; also: potency is read from the fitted curve at half-maximal effect; % is scaled to controls: 0 for no effect and ±100 for the full control effect
Target sequence (Q27686 whole entry, looked up): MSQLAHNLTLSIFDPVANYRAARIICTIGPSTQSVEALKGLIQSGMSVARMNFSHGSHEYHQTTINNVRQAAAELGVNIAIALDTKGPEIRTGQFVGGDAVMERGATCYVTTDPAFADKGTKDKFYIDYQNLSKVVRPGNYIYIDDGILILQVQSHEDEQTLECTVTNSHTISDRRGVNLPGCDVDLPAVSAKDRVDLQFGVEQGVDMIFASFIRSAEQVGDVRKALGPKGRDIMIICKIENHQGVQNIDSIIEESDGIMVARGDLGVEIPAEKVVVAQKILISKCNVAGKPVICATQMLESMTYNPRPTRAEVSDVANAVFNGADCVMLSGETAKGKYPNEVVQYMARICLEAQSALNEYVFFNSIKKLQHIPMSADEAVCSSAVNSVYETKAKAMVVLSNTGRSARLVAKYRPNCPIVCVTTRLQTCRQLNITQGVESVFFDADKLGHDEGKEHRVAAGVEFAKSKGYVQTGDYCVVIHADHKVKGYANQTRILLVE
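ATP generated from ADP (0.1 mM) and PEP (0.5 mM) by 0.1 nM LmPK over 1 h at room temperature (pH 7.2 imidazole buffer) was detected by coupled luciferase luminescence. Values were normalized to uninhibited and no-enzyme wells.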
Cycloheximide cs: counter-screen for Shiga toxin inhibitors: cycloheximide protein synthesis inhibition; cell reporter, cycloheximide protein synthesis inhibition counterscreen; max response, %; 300,000 compounds, 12% hits; in the data active = max response mostly above about 13%, no sharp cut-off; inactive = mostly below about 14%; also: read at 38.3 µM for the half of the compounds with a filed dose; 0% is about no effect
TbPYK inhibitor: T. brucei pyruvate kinase inhibition; Q57TT1; Potency, µM (highest dose often 76.8 µM), for the others: top-dose activity, negative = inhibition, actives largely listed as inhibitors; TbPYK enzyme, Kinase-Glo Plus ATP luminescence, 45 min; AID 624173; 410,000 compounds, 0.12% hits; also: potency is read from the fitted curve at half-maximal effect; % is scaled to controls: 0 for no effect and ±100 for the full control effect; nearly all actives have a fitted effect of over 50% in size
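In this concentration-response screen, enzyme-free wells defined baseline while DMSO plates tracked drift. Each reaction combined TbPYK, substrate, compound and 130 uM ADP for 45 min at room temperature. Kinase-Glo Plus luminescence gave the signal.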
Giardia growth: inhibitors of Giardia lamblia growth; shares compounds with Giardia FBPA inh-1; Giardia lamblia trophozoite growth inhibition; Potency, µM (highest dose often 57.5 µM), for the others: at the top dose activity change, negative = inhibition, actives largely listed as inhibitors; 1,500 compounds, 5% hits;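 also: potency is read from the fitted curve at half-maximal effect; trophozoites exposed to compound for 48 h at 37 °C; % is scaled to controls: 0 for no effect and ±100 for the full control effect; nearly all actives have a fitted effect of over 70% in size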
Mammalian tox: toxic to mammalian cells in Giardia aldolase counter-screen | shares compounds with Giardia FBPA inh-1 | Potency, µM (highest dose often 57.5 µM), inactives show at the highest dose viability change, negative = toxicity, hits mostly inhibitors | 1,500 compounds, 4% hits | mammalian cell viability counter-screen, qHTS;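 also: Chinese hamster ovary cells used as mammalian cytotoxicity surrogate; viability measured as cellular ATP by luminescence; potency is read from the fitted curve at half-maximal effect; compound exposure lasted 48 h before reading; % is scaled to controls: 0 for no effect and ±100 for the full control effect; nearly all actives have a fitted effect of over 60% in size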
Giardia FBPA inh-2: confirmation of Giardia fructose-bisphosphate aldolase inhibitors; shares compounds with Giardia FBPA inh-1; purified Giardia aldolase enzyme activity, qHTS; Potency, µM (series often up to 57.5 µM), without a hit: at the top dose activity change, negative = inhibition, hits mostly inhibitors; 1,500 compounds, 5% hits; AID 2787; also: potency is read from the fitted curve at half-maximal effect; % is scaled to controls: 0 for no effect and ±100 for the full control effect; nearly all actives have a fitted effect of over 45% in size
Rabbit FBPA inh: rabbit FBP aldolase inhibition by Giardia aldolase hits. Rabbit muscle FBPA enzyme inhibition, selectivity counter-screen. shares compounds with Giardia FBPA inh-1. Potency, µM (doses to about 57.5 µM), for inactives: top-dose activity, negative = inhibition, actives largely listed as inhibitors. AID 2794. 1,500 compounds, 4% hits; also: potency is read from the fitted curve at half-maximal effect; % is scaled to controls: 0 for no effect and ±100 for the full control effect; nearly all actives have a fitted effect of over 60% in size
GAPDH counter: counter-screen for Giardia aldolase inhibitors: GAPDH coupling enzyme; Potency, µM (highest dose often 57.5 µM), for inactives: top-dose activity change, negative = inhibition, hits mostly inhibitors; 1,500 compounds, 6% hits; shares compounds with Giardia FBPA inh-1; GAPDH coupling enzyme counterscreen, biochemical, qHTS; also: potency is read from the fitted curve at half-maximal effect; % is scaled to controls: 0 for no effect and ±100 for the full control effect; nearly all actives have a fitted effect of over 55% in size
An asterisk follows results filed as active; ? = inconclusive; . = not tested or not shown; [ ] = remark or other dose. Unless noted, calls follow the shape of the dose curve; as a rule, active = well fitted curve in the direction sought with a large enough effect; inconclusive = small, poorly fitted or top-dose-only effect, or another doubt; inactive = no such curve, though single readings can be large; an effect the other way counts as inactive or inconclusive.

SMILES | RE007 growth inh | Shiga inhibitor | Giardia FBPA inh-1 | LmPK inh | Cycloheximide cs | TbPYK inhibitor | Giardia growth | Mammalian tox | Giardia FBPA inh-2 | Rabbit FBPA inh | GAPDH counter
CCOc1ccc(C(=O)Nc2cccc(-c3nc4cccnc4s3)c2C)cc1OCC | . | . | . | . | . | -0.7% | . | . | . | . | .
CCc1ccc(NC(=O)CSc2nc3ccccc3nc2N2CCCC2)cc1 | -10.7% | 1.8 | 7.6% | 1.4% | 1.9 | -2.9% | . | . | . | . | .
Cc1nc(-c2ccc(Cl)cc2)sc1CCNC(=O)C(=O)Nc1ccc2c(c1)OCO2 | . | . | . | . | . | -4.2% | . | . | . | . | .
Cc1nnc(SCc2cc(=O)[nH]c(=S)[nH]2)s1 | 17.3% | 9.3 | 7.92µM* | 0.4% | -5.0 | -22.4% | -24.9% | 0.4% | 4.6% | 6.8% | 12.6%
O=C(NC(=S)Nc1cccnc1Cl)c1ccc(F)cc1 | -12.6% | 83.4* | 14.1µM* | 0.2% | 48.5* | -1.1% | ? | 12.1% | 4.7% | -0.2% | 12.0%
O=C(O)c1[nH]c(=O)[nH]c(=O)c1F | -0.7% | -6.1 | 19.9µM* | 6.4% | 0.8 | -2.1% | 26.7% | -5.8% | 4.5% | 6.2% | 10.1%
O=C(NC(=S)Nc1cc(C(F)(F)F)ccc1Cl)c1ccccc1 | 1.2% | 16.8 | -25.1% | -4.9% | -2.6 | 0.8% | . | . | . | . | .
O=C(NCc1ccccc1Cl)C1CCN(C(=O)c2ccco2)CC1 | 1.8% | -10.6 | -6.4% | 6.1% | 2.1 | -6.9% | . | . | . | . | .
COC(=O)c1ccccc1NC(=O)CSc1ccc(C)cc1 | -2.7% | 16.5 | 0.4% | -7.5% | -2.5 | 0.0% | . | . | . | . | .
Cc1nccn1CCOc1ccc(Cl)cc1 | 5.3% | . | 25.1µM* | -6.7% | -0.9 | -3.5% | -15.9%[10.4 µM] | 10.6% | 0.1% | 2.2% | 8.3%
O=C(O)c1nc(=O)[nH]c(=O)[nH]1 | . | . | . | . | . | 0.3% | . | . | . | . | .
CCN(CC)C(=O)c1sc(NC(=O)c2ccncc2)c(C(=O)OC)c1C | -1.3% | 12.6 | 4.6% | 0.0% | -4.1 | -10.8% | . | . | . | . | .
CCCC[C@@H]1C[C@H]1C(NC(=O)c1ccco1)c1ccc(Cl)cc1 (stereo partly specified) | . | . | -2.0% | . | . | . | . | . | . | . | .
COc1ccc(CCN(Cc2ccccn2)C(=S)Nc2cccc(SC)c2)cc1OC | -7.8% | -3.1 | 9.98µM* | 0.8% | 5.4 | 1.9% | -6.1%[38.3 µM] | -25.5% | -11.2% | -8.0% | -3.5%
COc1ccccc1NC(=O)Nc1nnc(CC(=O)Nc2ccccc2)s1 | . | -32.7 | 2.2% | -0.5% | -2.0 | . | . | . | . | . | .
O=C(CSc1nc2ccccc2nc1N1CCCC1)Nc1ccc(Cl)cc1 | 4.2% | 11.1 | 3.2% | -5.2% | -2.0 | -6.6% | . | . | . | . | .
CCN(CC)c1ccc(N=Nc2ncn[nH]2)cc1 | -23.6% | 123.7* | 3.54µM* | -2.9% | 33.6* | -7.1% | ? | 31.6µM* | -6.7% | 1.0% | -14.8%
CCOC(=O)c1ccccc1NC(=O)N1CCN2CCCCC2C1 (stereo unspecified) | . | . | . | . | . | 4.3% | . | . | . | . | .
CCOc1ccc(/C=C/c2nc(C#N)c(N3CCN(CC)CC3)o2)cc1 | . | . | . | . | . | -1.2% | . | . | . | . | .
Cn1c(=O)c(C(=O)Nc2ncccc2O)c(O)c2ccccc21 | ? | 57.5 | 8.89µM* | -12.7% | 18.2 | 3.2% | 7.3%[10.4 µM] | -4.7% | ? | ? | -14.1%
O=C(NC(=S)Nc1ncccn1)c1ccc(F)cc1 | 10.3% | 69.9* | 6.31µM* | -4.6% | 48.6* | 0.0% | ? | -8.2% | 2.2% | 5.8% | 11.1%
CCCCN(CC)Cc1ccc(CNC(=S)Nc2c(C)cc(C)cc2C)o1 | -3.1% | -7.9 | 12.6µM* | -1.0% | 8.9 | -9.3% | 26.3% | -13.5% | -10.3% | 2.3% | 5.5%
NS(=O)(=O)c1cnccc1NCCc1ccccc1 | 18.4% | . | . | . | . | 0.2% | . | . | . | . | .
CCC1(C)Cc2ccccc2-c2nc(NN)[nH]c(=O)c21 (stereo unspecified) | 0.1% | -4.2 | 22.4µM* | 3.6% | -2.3 | 1.1% | 23.5% | 1.8% | 0.5% | -23.1% | -27.4%
CNC(=O)Oc1ccc2c(c1)[C@]1(C)CCN(C)C1N2C (stereo partly specified) | 11.2% | . | . | . | . | -6.0% | . | . | . | . | .
COc1ccccc1NC(=S)N(Cc1ccc(C)cc1)Cc1ccccn1 | 6.2% | 50.5 | 17.7µM* | -0.9% | -6.3 | -5.2% | 59.7% | -6.6% | 5.7% | 11.3% | 17.8%
CCOc1ccc(NC(=O)Nc2cc(-c3ccccc3)sc2C(=O)OC)cc1 | -12.3% | 3.3 | -3.5% | 0.4% | 5.0 | -1.0% | . | . | . | . | .
CCOC(=O)c1c(-c2ccccc2)csc1NC(=O)C(C)NCCCN1CCOCC1 (stereo unspecified) | 3.3% | 3.6 | 17.7µM* | 10.7% | -10.8 | -4.0% | 4.47µM* | -2.2% | -5.7% | -4.4% | -3.2%
COC(=O)c1sc(-c2ccccc2)cc1NC(=O)C1CC1 | 34.9% | 18.4 | 9.3% | 4.9%[11.5 µM] | 7.5 | -3.6% | . | . | . | . | .
